Screening results: PubChem BioAssay, several laboratories
CYP2C19 inh – blockers of cytochrome P450 2C19 activity – biochemical, luminescence, ADME assay, primary screen; P33261; CYP2C19 Supersomes, luciferin-H EGE luminescence, 30 min; inhibition, % at 5 µM; actives 21% (n = 96,000); AID 778, 2007;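 active = CYP2C19 inhibition above a set limit at 5 µM in the primary screen, cut at about 50% in these data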;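 also: plate controls were negative control wells for no effect and 2.5 mM tranylcypromine positive control for full effect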
MRP1 act – H69AR viability gain despite doxorubicin, primary screen, MRP-1 activator project, H69AR cells, CellTiter-Glo; viability rescue; viability increase, % at 10 µM; actives 0.61% (n = 140,000);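 active = viability gain under doxorubicin at or above a set limit, the compound median plus 3 SD, cut at about 4.7% in these data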;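 also: MRP-1 overexpressing cells given doxorubicin 25 µM after compound pretreatment; 18-22 h compound pretreatment then 72 h with doxorubicin before readout; 0% = doxorubicin-only wells and 100% = vehicle-treated cells without doxorubicin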
CYP2C19 act – human CYP2C19 activators, primary screen, biochemical, luminescence | Cytochrome P450 2C19 (Homo sapiens), P33261 | recombinant CYP2C19, luciferin-H EGE luminescence; stronger effect = higher value; 0 = fully inhibited enzyme, 1 = untreated enzyme | activation factor at 5 µM | 96,000 tested, under 10 active;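 active = activation factor of at least 2 at 5 µM in the primary screen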;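 also: 0 = wells with 2.5 mM tranylcypromine and 1 = vehicle-only wells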
MRP resist rev – reversal of MRP1-mediated doxorubicin resistance, primary screen, H69AR cells, doxorubicin co-treatment | H69AR cells + 2 uM doxorubicin, CellTiter-Glo, 72 h | differential viability (reversal), % at 10 µM | actives 0.04% (n = 85,000) | AID 602, 2007;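 active = viability drop by adding the cancer drug above about 55%, with treated viability meeting a 40% cutoff, limit read from the data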;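 also: viability without doxorubicin minus viability with 2 µM doxorubicin for each compound; larger differential means the compound sensitizes cells more to doxorubicin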
CYP2C9 inh – blockers of cytochrome P450 2C9 activity – biochemical, luminescence, ADME assay, primary screen | CYP2C9 Supersomes, luciferin-H conversion | AID 777, 2007 | actives 20% (n = 96,000) | P11712 | inhibition, % at 5 µM;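 active = blocking of liver enzyme CYP2C9 beyond about 50% at 5 µM, limit read from the data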
Target sequence (P11712 whole entry, looked up): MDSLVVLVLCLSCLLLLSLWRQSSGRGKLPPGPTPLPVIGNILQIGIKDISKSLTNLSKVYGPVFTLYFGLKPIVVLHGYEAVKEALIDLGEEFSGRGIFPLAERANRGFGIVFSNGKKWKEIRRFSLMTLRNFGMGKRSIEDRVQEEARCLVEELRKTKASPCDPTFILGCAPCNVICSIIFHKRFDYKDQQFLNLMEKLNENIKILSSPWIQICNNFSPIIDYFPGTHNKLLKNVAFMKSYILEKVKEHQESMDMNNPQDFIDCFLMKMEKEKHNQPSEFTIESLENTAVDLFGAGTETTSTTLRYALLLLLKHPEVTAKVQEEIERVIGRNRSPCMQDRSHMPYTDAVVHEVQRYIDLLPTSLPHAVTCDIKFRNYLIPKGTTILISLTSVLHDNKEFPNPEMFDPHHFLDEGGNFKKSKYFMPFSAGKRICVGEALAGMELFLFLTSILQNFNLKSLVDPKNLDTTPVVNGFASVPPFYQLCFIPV
CYP2C9 activ – human CYP2C9 activators, primary screen, biochemical, luminescence. Cytochrome P450 2C9 (Homo sapiens), P11712. recombinant CYP2C9, luciferin-H conversion; stronger effect = higher value; factor 1 = untreated enzyme, 0 = blocked. activation factor at 5 µM. actives 1.4% (n = 96,000). AID 1024, 2008;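 active = activation factor of 2 or more for CYP2C9 at a 5 µM dose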;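 also: 0 = sulfaphenazole-blocked wells and 1 = vehicle-only wells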
* = called active by the depositor; · = no result shown. Compounds with a hit are over-represented: about 21% of the library has one in this group of screens.

SMILES	CYP2C19 inh	MRP1 act	CYP2C19 act	MRP resist rev	CYP2C9 inh	CYP2C9 activ
O=C(CN(C(=O)C1CSC(=O)C1)c1ccccc1F)NCc1ccc2c(c1)OCO2 (stereo not drawn)	86.7*	-1.0	0.1	-15.5	44.3	0.6
COc1ccccc1N1C(=O)CC(Sc2n[nH]c(-c3cccc(C)c3)n2)C1=O (stereo not drawn)	·	-1.2	·	·	·	·
Cc1ccc(S(=O)(=O)N2CCN(C(=O)CCC(=O)OCC(=O)Nc3cccc(C#N)c3)CC2)cc1	77.7*	-1.3	0.2	8.9	75.0*	0.3
COCCCn1c(-c2ccc(Cl)cc2)n[nH]c1=S	77.3*	-1.0	0.2	-6.1	34.8	0.7
O=C(CN1CCSC1=NCc1ccccc1)c1ccc(Cl)cc1	·	-2.1	·	·	·	·
CCCC/C(C)=N/NC(=O)C(=O)NCCc1ccccc1	1.9	-1.1	1	·	15.0	0.8
O=C(c1ccccc1/S(=N/S(=O)(=O)c1ccccc1)N1CCOCC1)N1CCOCC1 (stereo not drawn)	-5.2	0.4	1.1	7.5	-11.7	1.1
CCCCC(CC)CNC(=O)C1CCCN(S(=O)(=O)c2cnc[nH]2)C1 (stereo not drawn)	100.4*	1.5	0	12.7	92.7*	0.1
CCOC(=O)C1=C(C)N=C2SC(C(=O)OC)=CC(=O)N2C1c1ccc(F)cc1 (stereo not drawn)	50.3*	-4.7	0.5	·	17.9	0.8
COc1ccc(CCN(Cc2cccs2)S(=O)(=O)c2ccc(S(=O)(=O)N(C)C3CCCCC3)cc2)cc1OC	·	0.9	·	·	·	·
CCN1C(=O)/C(=c2/s/c(=C3\SC(C)=C(C)N3CC)c(=O)n2CC)N(c2ccccc2)C1=S	·	·	·	32.2	·	·
CCOC(=O)c1cnc(SCC(=O)c2ccc3c(c2)OCCO3)nc1N	17.2	-0.9	0.8	-0.1	52.3*	0.5
COc1ccc(-c2cc(C(F)F)n3ncc(C(=O)N4CCN(C)CC4)c3n2)cc1	·	-2.8	·	20.4	·	·
O=C(O)CCSc1nnc(SCC(=O)NCC(F)(F)F)s1	·	-2.9	·	·	·	·
O=C(CN1CCC(Cc2ccccc2)CC1)NC(=O)NCc1ccco1	57.8*	-0.8	0.4	-13.8	0.1	1
COc1ccc(/C=C/C(=O)N2CCCc3ccccc32)cc1	·	-2.9	·	·	·	·
COc1ccc(C2SCCN2S(=O)(=O)c2ccc(F)cc2)cc1OC (stereo not drawn)	55.8*	-2.4	0.4	3.3	-81.6	1.8
COC(=O)CN(C(=S)Nc1ccc(F)cc1)C1CC(=O)N(c2ccc(OC)cc2)C1=O (stereo not drawn)	93.4*	-1.6	0.1	·	62.4*	0.4
Cc1nn(CC#N)c(=O)n1-c1ccccc1	-1.3	0.1	1	-4.2	-3.3	1
CCn1c(CNc2ccc(F)cc2)nnc1SCC(=O)OC1CCCCC1	31.8	-0.6	0.7	-2.2	51.0*	0.5
CC(CC(=O)N1CCc2ccccc21)c1ccccc1 (stereo not drawn)	93.6*	-0.7	0.1	17.7	15.5	0.8
Cc1cc(C(=O)COC(=O)c2ccccc2O)c(C)n1Cc1cccs1	56.7*	2.3	0.4	·	49.2	0.5
CC(=O)N(Cc1ccc(F)cc1)C1=C(NCc2ccccc2)C(=O)c2ccccc2C1=O	72.9*	-5.8	0.3	-2.7	76.4*	0.2
Fc1ccccc1COc1cccc(/C=N/n2cnnc2)c1	99.0*	-0.5	0	15.7	68.4*	0.3
Cc1cccc2cc3c(N)c(C(=O)N4CCc5ccccc54)sc3nc12	·	-2.1	·	·	·	·
SMILES	CYP2C19 inh	MRP1 act	CYP2C19 act	MRP resist rev	CYP2C9 inh	CYP2C9 activ
COc1ccc(C(=O)N[C@H](C(=O)OCC(=O)NC(=O)c2cccn2C)C(C)C)cc1	·	1.9	·	·	·	·
O=C1CCc2cc(S(=O)(=O)NCCC(=O)N3CCN(c4cccc(Cl)c4)CC3)ccc2N1	·	-1.8	·	3.4	·	·
O=C(CCC1CCCCC1)NCc1ccncc1	88.6*	0.7	0.1	8.9	47.4	0.5
CCOC(=O)N1CCN(C(=O)c2ccc(Cl)c(S(=O)(=O)Nc3ccccc3)c2)CC1	34.8	-2.4	0.7	5.5	79.7*	0.2
Cc1csc(NC(=O)CSc2nnc(-c3cccs3)n2C)n1	51.7*	-3.1	0.5	0.8	40.9	0.6
O=C(COc1ccc(S(=O)(=O)N2CCCCC2)cc1)NC1CCCCC1	33.2	-1.6	0.7	-7.4	72.1*	0.3
CC(CCCC(C)(C)O)NCCO (stereo not drawn)	2.4	·	1	-2.7	4.4	1
Cc1ccccc1CSc1nnc(C)c(=O)[nH]1	-13.6	0.4	1.1	-1.0	63.1*	0.4
Cc1cc(NC(=O)c2ccccc2F)n(-c2nc3ccccc3[nH]2)n1	23.6	-5.2	0.8	-17.0	28.5	0.7
Cc1ccccc1Sc1ncnc2onc(C)c12	96.2*	-4.5	0	-33.1	48.8	0.5
COc1ccc(S(=O)(=O)N2CCCC2C(=O)NCc2cccs2)cc1 (stereo not drawn)	67.6*	-2.5	0.3	-10.2	-210.4	3.1*
CC1CN(c2cc(=O)n(-c3ccccc3)c(=O)[nH]2)CC(C)O1 (stereo not drawn)	-9.7	-0.9	1.1	2.1	8.1	0.9
CCn1c(C(=O)NCCCc2ccccc2)cc2sccc21	·	-1.8	·	·	·	·
CSc1nc2ccc(S(=O)(=O)N3CCOCC3)cc2s1	99.5*	-2.1	0	-0.8	62.6*	0.4
N#Cc1c(NC(=O)CSc2ccccn2)oc(-c2ccccc2)c1-c1ccccc1	-17.0	-2.3	1.2	2.1	85.7*	0.1
COc1ccc(S(=O)(=O)N(C)CC(=O)Nc2ccccc2C(F)(F)F)cc1Cl	53.1*	-1.5	0.5	3.3	-93.8	1.9
CCOc1cc(S(=O)(=O)Nc2ccc(Cl)cn2)ccc1Cl	·	-4.0	·	9.6	·	·
CCOC(=O)NC(NC(=S)Nc1ccccc1OC)C(Cl)(Cl)Cl (stereo not drawn)	·	-0.9	·	·	·	·
Cc1ccc(C)c(CN2CCCN(C(=O)Cn3ncc4c3-c3ccccc3OC4)C2)c1	79.4*	-4.3	0.2	-10.4	55.5*	0.4
CN(C)c1ccc(C(c2nnnn2CCOC(=O)Nc2ccc(Cl)cc2)N2CCOCC2)cc1 (stereo not drawn)	93.2*	-3.8	0.1	-6.2	87.4*	0.1
Cn1c(=O)[nH]c(=O)c2c1ncn2CCCc1ccccc1	·	-0.6	·	11.2	·	·
